# According to the OligoGym collection:
# Target: ZNF543
# Assay: pooled miR-30 sensor sort-seq; sequence = guide strand
# Details: shRNA
# Note: reference of the scale not given here.
row,Sequence,sensor-assay potency score (higher = more potent)
1,TTCTGTTGAAACTTGTTTCTGT,0.852
2,TAGGAATTTTTCTCTTCGCGAA,-0.467
3,TTCTTTTTAAACACTTTCCCGC,-0.356
4,TTTCACTCCAGTGTGAATCTGT,0.767
5,TCTTTGTACATACACCATCATC,-1.6
6,TGTAGTGTCGAATGAAACCTGG,-0.172
7,TTCACTTGAGTGTGAATCCGTT,-0.0362
8,TTCTGTGTAATCTTTGTACATA,-0.793
9,TTTTTAAACACTTTCCCGCATT,-0.669
10,TTCAGAACTCATTTTCTCCAGC,0.596
11,TAATCTTTGTACATACACCATC,-0.698
12,TTGTACATACACCATCATCTGA,-0.467

# Target: ZNF548
# Assay: as above
# Details: shRNA
row,Sequence,sensor-assay potency score (higher = more potent)
1,TGTCTCACTAGGGTGGACCTTC,-0.0557
2,ATTTGTAATCATTTTGTCCAGT,-0.192
3,TTTCTGGTGATGAACCAGGTGA,-0.687
4,TTATAAGGTCTTTCTCCGGTGT,-0.00393
5,ATTCATAAGACCTTTCTCCTGT,0.892
